CRFBP-R2 block: CRF-BP/CRF-R2 complex antagonism | HEK293 CRF-R2/CRF-BP, CRF-induced calcium fluorescence | inhibition, % at 11.8 µM | hit rate 0.59% among 350,000 | AID 588475;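 active = inhibition of the ligand-induced calcium signal above about 50% at the single tested concentration, limit read from the data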
cardiac RTF act: cardiac RTF calcium sensitization; IANBD-labeled TnC RTF fluorescence at EC20 calcium; 0% EC20 calcium, 100% full calcium; AID 493008; hit rate 0.24% among 340,000; P19429+P45379; activation, % at 7.2 µM;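 active = activation above the mean over all tested compounds plus 3 SD, cut at about 30% in these data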;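 note: rise in fluorescence read as greater calcium sensitivity of cardiac thin filaments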
IDE cell inh: inhibitors of human insulin-degrading enzyme in cells; P14735; hit rate 0.41% among 320,000; AID 434962; inhibition, % at 5.59 µM; HEK cells, FAbetaB cleavage, fluorescence polarization;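 active = percent inhibition above the average of all tested compounds plus 3 SD, set per screening campaign, cut at about 16% in these data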;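 note: IDE supplied by intact live HEK cells; FP after avidin binding of uncleaved biotin substrate so inhibition keeps polarization high; 0% = DMSO wells and 100% = 60 µM reference IDE inhibitor Ii1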
IDE act: activators of human insulin-degrading enzyme in cells; P14735; HEK cells, FAbeta-B cleavage, fluorescence polarization; 0% vehicle, 100% cell-free pure enzyme wells; activation, % at 5.96 µM; hit rate 0.073% among 340,000; AID 493087;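 active = activation above the mean of all tested compounds plus 3 SD, set per screening campaign, cut at about 17% in these data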
CRFBP-R2 agonist: CRF-BP/CRF-R2 complex agonism | hit rate 0.46% among 350,000 | activation, % at 13.2 µM | HEK293 CRF-R2/CRF-BP, calcium dye fluorescence (FLIPR); percent of saturating CRF peptide response | AID 588473;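 active = activation of at least 50%, plus an integration ratio under a set limit after plate pattern correction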;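 note: plate controls were neutral control wells without compound for no effect and CRF at EC100 for full effect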
RTF Ca sens inh: cardiac RTF calcium desensitization | P19429+P45379 | hit rate 0.12% among 340,000 | inhibition, % at 7.15 µM | IANBD-labeled cardiac RTF, Ca2+ fluorescence;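 active = inhibition above the mean inhibition of all tested compounds plus 3 SD, cut at about 17% in these data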;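 note: assay run at fixed EC70 calcium of 1.6 mM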
The depositor's hits bear a star; i = inactive; . = no result shown; + = active, no number. Sampled rows, rich in hits. Any-hit rate of the full collection: about 1.5%.

SMILES | CRFBP-R2 block | cardiac RTF act | IDE cell inh | IDE act | CRFBP-R2 agonist | RTF Ca sens inh
O=S(=O)(NCc1ccccn1)c1cc(C(F)(F)F)ccc1Cl | -1 | -5 | 1 | 4 | -4 | 1
COc1ccccc1CCNC(=O)C1CCC(=O)N(C2CCCCCC2)C1 (stereo unspecified) | -14 | 3 | . | -1 | -1 | -5
CN(CCOc1ccc(Cl)cc1)C(=O)C1CCN(C(=O)c2ccc(Cl)cc2)CC1 | 120* | 5 | -1 | 4 | -1 | -5
CCN(C(=O)c1ccccc1)c1ccc([N+](=O)[O-])cc1 | -5 | 0 | -2 | -3 | -4 | -1
C(=Cc1nc2ccccc2o1)c1ccc2c(c1)OCO2 | -7 | . | . | . | 6 | .
CC(C)(CNC(=O)c1cc(Cl)c(O)c(Cl)c1)N1CCCCC1 | 55* | -8 | 1 | 6 | -3 | -4
Cc1ccc2c(c1)-c1[nH]c(=S)ncc1CS2 | 3 | -1 | 19* | -12 | -1 | -6
O=C(Nc1ccc(F)cc1)Nc1ccc(N2CCCC2)c(S(=O)(=O)Nc2ccccc2Cl)c1 | -7 | 7 | 9 | 5 | -1 | -8
Cc1cc(C)nc(NN2C(=O)/C(=C/c3ccccc3)SC2=S)n1 | -7 | 2 | -3 | -10 | -1 | -2
Cc1cc(=O)oc(C)c1C(=O)Nc1ccc2nsnc2c1 | -4 | 3 | 5 | -5 | 1 | 6
CCN(CC)c1nc2ccccc2nc1C(C#N)C(=O)NCCc1ccccc1 (stereo unspecified) | -29 | 66* | -5 | 1 | 4 | -27
CC(C)c1ccc[n+](-c2nc([O-])sc2C=O)c1 | 1 | . | 7 | . | -2 | .
CC1(C)CC(=O)C2=C(C1)OC(N)=C(C#N)[C@@H]2c1ccccc1[N+](=O)[O-] | -9 | 41* | 9 | -9 | 6 | -53
C(=Cc1cnc2ccccc2n1)c1ccc2c(c1)OCO2 | -62 | . | . | . | 100* | .
CC(=O)c1sc2nc(-c3cccs3)cc(C(F)(F)F)c2c1N | -54 | 17 | 3 | -14 | 113* | -26
CCCn1c(SCC(=O)N2CC(=O)Nc3ccccc32)nc2ccccc21 | -92 | -5 | 0 | 3 | 56* | -14
O=C(NCc1ccc2c(c1)OCO2)c1c(F)c(F)c(F)c(F)c1F | 61* | 2 | 6 | 3 | -2 | -7
CC(C)C(=O)c1cc2c(cc1NC(=O)c1ccccc1)OCCO2 | -37 | 31* | 5 | 2 | -2 | -4
CC(C)C(NC(=O)c1ccco1)C(=O)NC1CCCCCC1 (stereo unspecified) | 105* | 3 | 2 | 4 | 0 | -8
Clc1ccccc1CSc1cnnc2ccccc12 | -5 | 9 | . | -6 | -2 | 0
CSc1nnc(N2C(=O)C(O)=C(C(=O)c3ccco3)C2c2ccc(F)cc2)s1 (stereo unspecified) | 19 | 2 | 15 | -1 | 13 | -22
COc1cccc(CC2(CO)CCCN(Cc3cc4ccccc4[nH]3)C2)c1 (stereo unspecified) | -118 | 0 | 6 | 0 | 120* | -2
Cc1ccc(NC(=O)c2ccc(NS(=O)(=O)/C=C/c3ccccc3)cc2)nc1 | -9 | -5 | 0 | 8 | 1 | 6
CCN(CC)CCNC(=O)c1ccc(CS(=O)(=O)c2ccccc2C)o1 | 17 | 6 | 2 | -1 | 5 | -8
CC(=NNC(=O)C(C)SC(C)C(=O)NN=C(C)c1cccnc1)c1cccnc1 (stereo unspecified) | -3 | -2 | . | 4 | 3 | 6
SMILES | CRFBP-R2 block | cardiac RTF act | IDE cell inh | IDE act | CRFBP-R2 agonist | RTF Ca sens inh
COCC(=O)N(C)c1nnc(-c2cnc(C)cn2)s1 | 13 | -3 | -3 | 3 | 0 | -1
COc1cccc(CNC(=O)C2CCC(=O)N(CC3CCCCC3)C2)c1OC (stereo unspecified) | 92* | 1 | . | -6 | 3 | -6
CC1(C)CC(=O)C2=C(C1)OC(N)=C(C#N)C21CCN(Cc2ccccc2)CC1 | 1 | 32* | 1 | 2 | 2 | -24
Oc1[nH]c2ccccc2c1N=Nc1ccccn1 | 0 | -2 | . | 1 | -1 | -2
CC(C(=O)NCCN1CCOCC1)(c1ccccc1)c1ccccc1 | 81* | -2 | -2 | 5 | 3 | -10
O=C(c1ccccc1)N1CCN(c2ccc([N+](=O)[O-])c(NCc3cccnc3)c2)CC1 | 17 | 3 | -5 | 20* | -2 | 2
CC(C)c1ccc(NC(=O)[C@H]2CSCN2C(=O)[C@@H]2CCC(=O)N2)cc1 | -4 | 2 | 6 | 7 | -2 | 3
O=C(Cn1sc2ccccc2c1=O)Nc1ccc(Cl)cc1 | 3 | . | . | . | 2 | .
COc1ccc(-c2cc(C(F)(F)F)c3c(N)c(C(=O)NCCSC)sc3n2)cc1 | -67 | 63* | -1 | 0 | 66* | -77
COc1c(C(=O)Nc2ccc(CN3CCOCC3)cc2)cc2ccccc2c1Br | 1 | 1 | -7 | 3 | 1 | -3
COc1cccc(CNC(=O)CCC2CCCN(C(=O)C3CCOCC3)C2)c1 (stereo unspecified) | -3 | 6 | 0 | 2 | 0 | -6
c1ccc(Oc2ccccn2)cc1 | 4 | -4 | . | -1 | -2 | -6
O=c1c2ccccc2nc2n1C(CBr)CN2 (stereo unspecified) | 65* | 6 | -3 | -3 | -1 | -5
COCCn1c2nc(=O)n(-c3ccccc3)c(=O)c-2nc2ccccc21 | -168 | . | . | . | 194* | .
Cc1cc(C)c2sc(N(CCCN(C)C)C(=O)COc3ccc(Cl)cc3)nc2c1 | -21 | 3 | 3 | 27* | -1 | -1
COc1ccccc1N=Cc1c(C)c(C#N)c2[nH]c3ccccc3n2c1=O | -30 | 62* | 1 | -1 | 27 | -13
O=C(O)C(Cc1ccccc1)Nc1ccc([N+](=O)[O-])cc1[N+](=O)[O-] (stereo unspecified) | 53* | 3 | 5 | 6 | 4 | 1
Cc1c2cnn(CC(=O)NC3CCCC3)c(=O)c2c(C)n1Cc1ccccc1 | 111* | 0 | 6 | 1 | -1 | 4
O=C(c1cc(Br)c(Br)s1)N1CCc2ccccc2C1 | 0 | -2 | 1 | 1 | 1 | -1
C/C=C(\C)C(=O)NNC(=O)c1sc(-c2ccccc2)nc1C | 17 | 2 | 3 | 5 | 1 | 1
Cc1ccc(NC(=O)CN2C(=O)NC3(CCCCC3C)C2=O)cc1S(=O)(=O)N1CCOCC1 (stereo unspecified) | -4 | . | . | . | -1 | .
Cc1c(-c2ncn[nH]2)sc(C#N)c1-c1ccccc1 | 59* | 4 | 3 | 0 | 0 | -1

Compound activity (PubChem BioAssay)
